The values below come from PubChem BioAssay AID432 (Sanford-Burnham Center for Chemical Genomics, 2006).

Structures are written as SMILES. The campaign covered roughly 64,000 compounds. About 15 (0.02%) were called active. Only a sample is shown. Potency and affinity values are given separately. Unmarked numbers belong to inactive results. No rule for the calls is given here.

The target of this assay is Bcl-2-related protein A1 (Mus musculus) (UniProt Q07440). The assay is described as follows: displacement of Bid BH3 peptide from Bfl-1 – biochemical, fluorescence polarization, FITC-Bid, mouse, primary screen (AID 432). Particulars: at 20 µM, active compounds read high.
Chain of Bcl-2-related protein A1 (Mus musculus) (Q07440 whole entry, looked up): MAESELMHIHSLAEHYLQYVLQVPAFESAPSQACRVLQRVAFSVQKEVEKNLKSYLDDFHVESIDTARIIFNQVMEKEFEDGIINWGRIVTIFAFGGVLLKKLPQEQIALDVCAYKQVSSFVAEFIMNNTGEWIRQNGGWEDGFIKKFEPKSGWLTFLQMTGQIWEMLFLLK
`CCCN(c1ccc(C(C)C)cc1)S(=O)(=O)c1c(C)noc1C`: the displacement is -2%.
With `COC(=O)Nc1ccc2c(c1)ncn2C1CCCCC1` the figure was -3.2%.
On to `Brc1ccccc1-c1nnc(CSc2nncn2-c2ccccc2)o1`, for which the displacement was -1.8%.
With `CCCCC(CC)CNC(=O)c1ccc2c(c1)OCO2` (configuration not stated) the figure was 0.7%; with `CC1CC(C)CN(Cc2nc3c(c(=O)n(C)c(=O)n3C)n2CCN2CCOCC2)C1` (configuration not stated), 29.2%.
With `Cc1ccc(S(=O)(=O)N(C)CCCC(=O)n2nc(C)cc2C)cc1`, the displacement is 7%.
For the compound `COc1ccc(C2CCN(Cc3cccnc3)CC2O)cc1` (configuration not stated), the displacement was -8.7%.
For the compound `CCOC(=O)N1CCC(NC(=O)CN2C(=O)CSc3ncccc32)CC1`, the displacement was 3.4%.
In the case of `Cc1ccc(S(=O)(=O)c2cc3c(=O)n4ccccc4nc3n(CC3CCCO3)c2=N)cc1C` (configuration not stated), the displacement is -14.7%.
As for `Cc1cc(NCc2ccc(F)cc2Cl)n2nnnc2n1`, the displacement was -1.6%.
For `Cc1c(N(C)C(=O)C23CC4CC(CC(C4)C2)C3)c(=O)n(-c2ccccc2)n1C`, the displacement was -6%.
On to `CC1(C)NC(=O)N(c2ccccc2Cl)C1(C)NO` (configuration not stated), for which the displacement is -2.3%.
The same measure for `CCOC(=O)N1CCC(c2cc(=O)n3[nH]c(-c4ccccc4)cc3n2)CC1`: 5.1%; for `CCOC(=O)c1ccc(NC(=O)CC2C(=O)N(c3cccc(OC)c3)C(=O)N2CCOC)cc1` (configuration not stated): -1.5%; for `O=C(c1cc2c(s1)CCCCC2)N1CCN(c2ncccn2)CC1`: 8.4%.
Regarding `O=C(CN1CCN(c2ccc(F)cc2)CC1)N1CCOCC1`, the displacement was -2.4%.
Consider `COc1nc(N(C)C)nc(N(OC)S(=O)(=O)c2ccccc2Cl)n1`, for which the displacement was 3.7%.
`CCC(C)c1c(O)nc(SCC(=O)c2ccccc2)[nH]c1=O` (configuration not stated): the displacement was -7.8%.
Take `Cc1ccc(S(=O)(=O)NC(=O)COc2ccccc2C(N)=O)cc1`: the displacement is -4.3%.
With `COc1ccccc1-c1nc(C#N)c(N2CCN(C(c3ccccc3)c3ccccc3)CC2)o1` the figure was -2.4%; with `CC(C)OCCCNC(=O)c1sc(=S)n(C)c1N`, 10.9%.
With `CCOC(=O)C1CCN(CC(=O)Nc2c(C(=O)OC)[nH]c3ccccc23)CC1`, the displacement was -7%.
The same measure for `CCOc1cc2c(cc1OCC)C(C(=O)O)C(c1cc(Br)c(O)c(OC)c1)N(C)C2=O` (configuration not stated): 6.3%; for `CCSCCNC(=O)c1cc(-n2cnnc2)ccc1Cl`: 3%.
With `CCOC(=O)c1oc2cccc(O)c2c1CN(Cc1ccccc1)C(C)=O`, the displacement is 1.2%.
With `O=C(CCC(=O)N(CC(=O)NC1CCCCC1)Cc1ccco1)Nc1nccs1` the figure was -3.5%; with `CSc1nc(-c2ccccc2O)nc(-c2ccccc2O)n1`, 4.5%.
